From PubChem BioAssay (NCI)
The panel holds about 83,000 compounds, 20% with a hit somewhere; the sample as a whole holds those more often.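 Each cell line was grown in a 96-well plate and treated with one concentration of compound for 48 hours. Values below 10 were considered active.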 Values without a mark were called inactive. The source made the active and inactive calls.

Tests used:
Assay in all cases: NCI-60 one-dose screen, 48 h (100 = growth as untreated, 0 = no growth, -100 = all killed)
EKVX NSCLC = details: 10 µM
SN12C renal = details: 10 µM
UO-31 renal = details: 10 µM
TK-10 renal = details: 10 µM
ACHN renal = details: 10 µM
CAKI-1 renal = details: 10 µM
A498 renal = details: 10 µM
CCRF-CEM leukemia = details: 10 µM
MOLT-4 leukemia = details: 10 µM unless noted
SR leukemia = details: 10 µM
RPMI-8226 leukemia = details: 10 µM
OVCAR-8 ovarian = details: 10 µM
OVCAR-5 ovarian = details: 10 µM
OVCAR-4 ovarian = details: 10 µM
SK-OV-3 ovarian = details: 10 µM
IGROV1 ovarian = details: 10 µM
OVCAR-3 ovarian = details: 10 µM
HS 578T breast = details: 10 µM
NCI/ADR-RES ovarian = details: 10 µM

Structure (SMILES) | growth (EKVX NSCLC) [%] | growth (SN12C renal) [%] | growth (UO-31 renal) [%] | growth (TK-10 renal) [%] | growth (ACHN renal) | growth (CAKI-1 renal) [%] | growth (A498 renal) [%] | growth (CCRF-CEM leukemia) | growth (MOLT-4 leukemia) [%] | growth (SR leukemia) | growth (RPMI-8226 leukemia) | growth (OVCAR-8 ovarian) | growth (OVCAR-5 ovarian) | growth (OVCAR-4 ovarian) [%] | growth (SK-OV-3 ovarian) [%] | growth (IGROV1 ovarian) [%] | growth (OVCAR-3 ovarian) | growth (HS 578T breast) | growth (NCI/ADR-RES ovarian)
COc1cccc(C(c2cc3c(cc2O)OCO3)N2CCOCC2)c1OC (stereo unspecified) | 97.7 | 97.8 | 88.7 | 101 | 103% | 94.7 | 75.3 | 97.1% | 96 | 89.5% | 105% | 99.2% | 104% | 99.5 | 101 | 101 | 111% | 95.5% | 104%
O=C(CNS(=O)(=O)Cc1ccccc1)NNc1ccccc1 | 53.3 | 75 | 35.7 | 90.6 | 36.7% | 39.8 | 108 | 45.2% | 35.4 | 39.2% | 62.4% | 58.4% | 68.6% | 42.6 | 78.7 | 65.5 | 86.8% | – | 67%
Cc1c(-c2ccccc2)[nH]c2ccccc12 | 104 | 114 | 90.4 | 119 | 100% | 91.5 | 91.3 | 95.1% | 99.6 | 102% | 88.3% | 105% | 99% | 96.7 | – | 103 | 105% | 102% | 105%
Cn1ncc2cc3c(Nc4ccc(Cl)cc4)cccc3nc21 | 76.7 | 93.7 | 62.5 | 92.9 | 90.5% | 88.6 | 75.4 | 95.5% | 89 | 84.8% | 79% | 89.8% | 109% | 88.2 | 94.7 | 95.8 | 94.1% | 89% | 89.1%
COc1ccc(C(C#N)=C2C=CC(=NO)C=C2)cc1 | 125 | 95.8 | 67 | 12.9 | 78.5% | 93.6 | 114 | 29.8% | 58.4 | 49.8% | 22% | 80.3% | 137% | 91.7 | 114 | 60.9 | 87.3% | 99.6% | 94.8%
O=S(=O)(c1cc(Cl)ccc1O)c1cc(Cl)ccc1O | 100 | 80.4 | 71.8 | 87.5 | 84.9% | 92.1 | 59.6 | 76.2% | 90.2 | 84.6% | 51.2% | 83.7% | 116% | 85.3 | 78.4 | 83.5 | 78% | 65.6% | 91.9%
N#CC(=C1C=CC(=NO)C=C1)c1ccccc1 | 55.1 | 10.3 | 48.4 | 27.2 | 9.06% (active) | 52.3 | 48 | 3.4% (active) | 19.2 | -17.5% (active) | -13% (active) | 2.63% (active) | -10.1% (active) | 14.4 | 37.8 | 24.5 | -26.8% (active) | -18.3% (active) | -37.2% (active)
